Here are results for 40 targets from the supplement of paper PMC11001985.

UniProt Q15149, sequence (Q15149 whole entry): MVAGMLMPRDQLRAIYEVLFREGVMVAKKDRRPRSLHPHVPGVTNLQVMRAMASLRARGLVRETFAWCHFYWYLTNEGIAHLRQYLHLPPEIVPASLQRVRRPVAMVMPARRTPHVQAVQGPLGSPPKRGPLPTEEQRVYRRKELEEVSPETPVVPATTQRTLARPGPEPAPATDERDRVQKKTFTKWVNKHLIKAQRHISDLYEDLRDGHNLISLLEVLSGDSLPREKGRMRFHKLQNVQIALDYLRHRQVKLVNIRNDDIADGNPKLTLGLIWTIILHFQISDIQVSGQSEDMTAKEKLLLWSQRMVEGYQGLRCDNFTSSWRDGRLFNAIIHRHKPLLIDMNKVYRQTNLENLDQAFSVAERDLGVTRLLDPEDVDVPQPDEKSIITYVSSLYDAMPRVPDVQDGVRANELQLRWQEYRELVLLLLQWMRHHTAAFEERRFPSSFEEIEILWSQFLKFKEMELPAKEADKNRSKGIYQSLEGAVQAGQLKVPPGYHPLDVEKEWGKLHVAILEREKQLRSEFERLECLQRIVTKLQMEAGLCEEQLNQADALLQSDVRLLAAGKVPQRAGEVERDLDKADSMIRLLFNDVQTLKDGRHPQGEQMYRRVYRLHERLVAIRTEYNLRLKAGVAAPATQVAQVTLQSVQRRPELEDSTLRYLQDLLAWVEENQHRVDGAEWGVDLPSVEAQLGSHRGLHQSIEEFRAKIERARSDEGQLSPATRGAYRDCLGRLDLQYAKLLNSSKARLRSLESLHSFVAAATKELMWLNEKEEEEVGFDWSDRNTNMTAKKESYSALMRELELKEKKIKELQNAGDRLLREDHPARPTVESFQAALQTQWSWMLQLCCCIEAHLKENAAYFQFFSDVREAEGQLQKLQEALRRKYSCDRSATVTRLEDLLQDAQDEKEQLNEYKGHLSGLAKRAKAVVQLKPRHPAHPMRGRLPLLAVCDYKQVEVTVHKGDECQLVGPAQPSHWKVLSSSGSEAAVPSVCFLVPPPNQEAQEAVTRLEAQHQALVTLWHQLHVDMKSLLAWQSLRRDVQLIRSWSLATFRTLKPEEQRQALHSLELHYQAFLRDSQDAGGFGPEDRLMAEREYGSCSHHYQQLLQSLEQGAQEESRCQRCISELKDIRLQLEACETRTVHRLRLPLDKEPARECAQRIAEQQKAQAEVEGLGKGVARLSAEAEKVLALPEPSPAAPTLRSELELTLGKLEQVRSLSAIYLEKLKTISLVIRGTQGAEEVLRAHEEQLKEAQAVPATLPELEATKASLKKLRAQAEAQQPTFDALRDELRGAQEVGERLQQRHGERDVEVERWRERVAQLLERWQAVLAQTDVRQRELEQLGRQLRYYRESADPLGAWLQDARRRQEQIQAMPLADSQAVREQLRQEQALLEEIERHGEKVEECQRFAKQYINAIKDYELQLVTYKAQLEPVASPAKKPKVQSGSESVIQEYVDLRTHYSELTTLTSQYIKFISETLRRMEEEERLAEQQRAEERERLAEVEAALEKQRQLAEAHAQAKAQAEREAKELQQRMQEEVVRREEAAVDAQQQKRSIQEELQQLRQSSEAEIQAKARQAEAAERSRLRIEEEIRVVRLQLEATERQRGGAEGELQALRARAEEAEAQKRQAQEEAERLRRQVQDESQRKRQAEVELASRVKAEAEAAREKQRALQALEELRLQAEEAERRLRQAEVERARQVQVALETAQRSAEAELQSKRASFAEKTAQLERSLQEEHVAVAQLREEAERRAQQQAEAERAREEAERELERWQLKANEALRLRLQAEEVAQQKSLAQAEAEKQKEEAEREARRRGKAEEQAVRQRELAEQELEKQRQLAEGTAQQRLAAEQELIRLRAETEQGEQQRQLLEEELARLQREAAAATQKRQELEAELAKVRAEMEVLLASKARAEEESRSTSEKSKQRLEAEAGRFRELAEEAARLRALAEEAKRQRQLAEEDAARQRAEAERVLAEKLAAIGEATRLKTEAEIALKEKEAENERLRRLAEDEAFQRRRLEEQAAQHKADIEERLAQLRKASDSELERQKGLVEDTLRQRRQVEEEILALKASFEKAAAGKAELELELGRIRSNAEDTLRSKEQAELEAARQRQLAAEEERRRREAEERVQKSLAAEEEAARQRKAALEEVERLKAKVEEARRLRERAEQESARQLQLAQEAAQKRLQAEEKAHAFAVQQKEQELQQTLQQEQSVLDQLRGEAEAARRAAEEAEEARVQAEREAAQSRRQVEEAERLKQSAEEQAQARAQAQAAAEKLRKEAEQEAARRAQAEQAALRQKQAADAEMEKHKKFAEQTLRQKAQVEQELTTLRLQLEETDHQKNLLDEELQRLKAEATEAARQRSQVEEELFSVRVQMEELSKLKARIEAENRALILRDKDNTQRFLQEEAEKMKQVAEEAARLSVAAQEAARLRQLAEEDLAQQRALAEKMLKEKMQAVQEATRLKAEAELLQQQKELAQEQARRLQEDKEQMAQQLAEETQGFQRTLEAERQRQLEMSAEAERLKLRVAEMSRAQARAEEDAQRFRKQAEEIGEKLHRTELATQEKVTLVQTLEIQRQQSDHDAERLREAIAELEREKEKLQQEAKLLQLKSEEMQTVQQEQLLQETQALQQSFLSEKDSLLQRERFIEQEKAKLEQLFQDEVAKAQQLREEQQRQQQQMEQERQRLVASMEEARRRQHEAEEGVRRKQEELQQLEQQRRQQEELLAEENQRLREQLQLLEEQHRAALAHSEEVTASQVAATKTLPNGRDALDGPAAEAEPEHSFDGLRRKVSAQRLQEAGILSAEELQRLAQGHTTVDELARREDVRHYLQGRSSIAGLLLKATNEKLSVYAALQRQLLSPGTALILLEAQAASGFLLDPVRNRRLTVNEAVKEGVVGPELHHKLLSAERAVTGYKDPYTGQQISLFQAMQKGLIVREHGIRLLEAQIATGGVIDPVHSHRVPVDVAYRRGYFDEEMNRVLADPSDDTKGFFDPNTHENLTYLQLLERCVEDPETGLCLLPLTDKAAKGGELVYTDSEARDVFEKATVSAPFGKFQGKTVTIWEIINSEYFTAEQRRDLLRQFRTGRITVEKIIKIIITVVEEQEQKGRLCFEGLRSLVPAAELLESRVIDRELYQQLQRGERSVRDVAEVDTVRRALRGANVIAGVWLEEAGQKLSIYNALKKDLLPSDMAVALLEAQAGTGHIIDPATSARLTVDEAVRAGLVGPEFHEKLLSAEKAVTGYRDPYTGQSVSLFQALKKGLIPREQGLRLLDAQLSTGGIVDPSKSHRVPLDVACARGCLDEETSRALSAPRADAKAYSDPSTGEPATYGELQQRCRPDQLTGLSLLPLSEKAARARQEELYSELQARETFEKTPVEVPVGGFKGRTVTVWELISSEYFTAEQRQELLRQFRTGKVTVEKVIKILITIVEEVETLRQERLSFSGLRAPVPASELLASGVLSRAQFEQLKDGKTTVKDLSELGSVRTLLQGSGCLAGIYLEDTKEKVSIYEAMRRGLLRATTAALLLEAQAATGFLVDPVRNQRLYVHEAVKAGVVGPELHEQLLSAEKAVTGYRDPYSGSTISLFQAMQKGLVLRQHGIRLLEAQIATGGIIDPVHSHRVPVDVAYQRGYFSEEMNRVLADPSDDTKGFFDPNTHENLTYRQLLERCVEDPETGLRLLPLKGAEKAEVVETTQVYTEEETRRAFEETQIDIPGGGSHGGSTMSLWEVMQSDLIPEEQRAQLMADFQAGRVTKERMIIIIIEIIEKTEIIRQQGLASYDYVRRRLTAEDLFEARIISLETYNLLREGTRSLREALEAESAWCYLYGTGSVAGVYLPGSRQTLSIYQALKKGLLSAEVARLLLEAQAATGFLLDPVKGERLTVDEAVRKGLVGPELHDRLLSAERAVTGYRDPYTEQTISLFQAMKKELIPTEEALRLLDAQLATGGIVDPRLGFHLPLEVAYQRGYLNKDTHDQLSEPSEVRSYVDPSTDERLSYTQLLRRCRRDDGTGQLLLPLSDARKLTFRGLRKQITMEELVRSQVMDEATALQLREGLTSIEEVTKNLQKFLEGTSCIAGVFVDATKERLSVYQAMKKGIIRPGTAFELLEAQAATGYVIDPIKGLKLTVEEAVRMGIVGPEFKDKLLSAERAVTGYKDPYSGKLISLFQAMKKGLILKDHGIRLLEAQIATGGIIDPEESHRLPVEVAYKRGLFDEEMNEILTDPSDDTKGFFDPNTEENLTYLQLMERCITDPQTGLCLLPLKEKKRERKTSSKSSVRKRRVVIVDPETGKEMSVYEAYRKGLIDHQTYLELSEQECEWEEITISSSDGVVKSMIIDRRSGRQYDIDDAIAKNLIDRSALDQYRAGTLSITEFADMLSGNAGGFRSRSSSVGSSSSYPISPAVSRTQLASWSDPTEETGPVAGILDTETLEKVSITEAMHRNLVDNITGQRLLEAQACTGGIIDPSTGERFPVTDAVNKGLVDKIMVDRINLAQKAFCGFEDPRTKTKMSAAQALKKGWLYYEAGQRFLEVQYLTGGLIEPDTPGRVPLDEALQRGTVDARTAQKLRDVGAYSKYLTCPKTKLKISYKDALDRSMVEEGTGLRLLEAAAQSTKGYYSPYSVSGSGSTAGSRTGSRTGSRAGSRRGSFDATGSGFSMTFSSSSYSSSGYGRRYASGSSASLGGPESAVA
UniProt Q9Y230, sequence (Q9Y230 whole entry): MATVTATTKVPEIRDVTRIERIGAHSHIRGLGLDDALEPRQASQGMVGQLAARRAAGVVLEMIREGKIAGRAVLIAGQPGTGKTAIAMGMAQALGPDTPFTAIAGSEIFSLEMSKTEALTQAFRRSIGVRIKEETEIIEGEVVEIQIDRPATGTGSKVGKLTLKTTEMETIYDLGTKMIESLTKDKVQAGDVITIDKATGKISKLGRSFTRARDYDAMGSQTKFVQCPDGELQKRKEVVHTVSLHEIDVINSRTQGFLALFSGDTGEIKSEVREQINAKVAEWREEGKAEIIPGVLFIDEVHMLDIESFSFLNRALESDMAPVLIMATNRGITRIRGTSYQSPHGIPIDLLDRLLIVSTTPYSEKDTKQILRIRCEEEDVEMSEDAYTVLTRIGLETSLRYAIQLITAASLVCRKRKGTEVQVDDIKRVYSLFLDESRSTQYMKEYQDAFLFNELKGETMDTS

Compound in this test: C#CCNC(=O)CCSSCCC(=O)NCCc1ccc(C=O)c(C=O)c1
Briefly: lysine labeling ratio R10:1 (500 µM / 50 µM probe), SILAC-ABPP in living cells; higher = lower intrinsic lysine reactivity toward the probe, active = 2 or less. The following applies: HeLa; probe concentrations 500 vs 50 µM. In short, it runs like this:
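With forward and reverse label swaps, light and heavy SILAC HeLa cells, alive and in PBS at room temperature, were exposed to either 500 µM or 50 µM of an alkyne-tagged lysine probe bearing a disulfide link. After mixing, lysates were clicked to biotin-azide, cut with trypsin, pulled down on neutravidin, freed with DTT, alkylated and analysed on a TIMS-TOF Pro by LC-MS/MS. The per-lysine value R is the median over forward and reverse replicates of the filtered median high-probe/low-probe MS1 peptide ratio. It is capped at 20.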
Take “NPR3 (lysine site: K456) (UniProt P17342)”: the “lysine labeling ratio R10:1” value is 0.78 (active). Next, “KRT18 (lysine site: K111) (UniProt P05783)”: 14.4 (inactive); “PPIA (lysine site: K133) (UniProt P62937)”: 2.46 (inactive); “DDX5 (lysine site: K375) (UniProt P17844)”: 2.45 (inactive). On to “MYH9 (lysine site: K1724) (UniProt P35579)”, for which the “lysine labeling ratio R10:1” value was 1.66 (active). Next, UniProt P55072 (lysine site: K754): 2.84 (inactive); “GPC1 (lysine site: K461) (UniProt P35052)”: 1.89 (active). For “ATP1B1 (lysine site: K216) (UniProt P05026)”, the “lysine labeling ratio R10:1” value is 4.23 (inactive). With “PTPRF (lysine site: K61) (UniProt P10586)”, the “lysine labeling ratio R10:1” value is 1.48 (active). Next, “EPRS (lysine site: K666) (UniProt P07814)”: 0.985 (active); UniProt P61978 (lysine site: K34): 3.82 (inactive); UniProt Q15149 (lysine site: K2274): 2.24 (inactive). As to UniProt Q5XKE5 (lysine site: K350), the “lysine labeling ratio R10:1” value was 4.43 (inactive). Take “SYNE2 (lysine site: K1618) (UniProt Q8WXH0)”: the “lysine labeling ratio R10:1” value is 1.41 (active). With UniProt Q15149 (lysine site: K4270) the figure was 0.968 (active). Turning to “PPL (lysine site: K492) (UniProt O60437)”, the “lysine labeling ratio R10:1” value is 1.71 (active). Next, “DCBLD2 (lysine site: K391) (UniProt Q96PD2)”: 3.28 (inactive); “ROBO1 (lysine site: K282) (UniProt Q9Y6N7)”: 2.01 (inactive); “FN1 (lysine site: K249) (UniProt P02751)”: 2.7 (inactive). As for “SPTAN1 (lysine site: K190) (UniProt Q13813)”, the “lysine labeling ratio R10:1” value is 4.11 (inactive). Regarding “CLU (lysine site: K222) (UniProt P10909)”, the “lysine labeling ratio R10:1” value was 0.58 (active).

With “ASPH (lysine site: K110) (UniProt Q12797)”, the “lysine labeling ratio R10:1” value was 4.5 (inactive). With “ATP1B1 (lysine site: K288) (UniProt P05026)” the figure was 13.2 (inactive); with “FZD5 (lysine site: K113) (UniProt Q13467)”, 1.57 (active); with UniProt P14618 (lysine site: K367), 3.33 (inactive). “LMO7 (lysine site: K1405) (UniProt Q8WWI1)”: the “lysine labeling ratio R10:1” value is 1.4 (active).

“MET (lysine site: K599) (UniProt P08581)”: the “lysine labeling ratio R10:1” value was 1.67 (active).

Take “MSN (lysine site: K151) (UniProt P26038)”: the “lysine labeling ratio R10:1” value was 2.26 (inactive). In the case of UniProt O60462 (lysine site: K547), the “lysine labeling ratio R10:1” value is 4.2 (inactive). For UniProt Q13275 (lysine site: K581), the “lysine labeling ratio R10:1” value was 3.3 (inactive). “RPS3A (lysine site: K249) (UniProt P61247)”: the “lysine labeling ratio R10:1” value was 1.8 (active). “CLSTN1 (lysine site: K322) (UniProt O94985)”: the “lysine labeling ratio R10:1” value was 0.805 (active). On to “CTTN (lysine site: K184) (UniProt Q14247)”, for which the “lysine labeling ratio R10:1” value was 1.5 (active).

As to “DSC2 (lysine site: K270) (UniProt Q02487)”, the “lysine labeling ratio R10:1” value is 2.49 (inactive). With “RUVBL2 (lysine site: K427) (UniProt Q9Y230)”, the “lysine labeling ratio R10:1” value was 2.02 (inactive). Next, “HNRNPC (lysine site: K94) (UniProt P07910)”: 3.25 (inactive); “EEF1G (lysine site: K241) (UniProt P26641)”: 1.4 (active). Turning to “HSPA4 (lysine site: K686) (UniProt P34932)”, the “lysine labeling ratio R10:1” value is 8.32 (inactive).

Regarding UniProt P61088 (lysine site: K82), the “lysine labeling ratio R10:1” value was 1.19 (active). Regarding “DYNC1H1 (lysine site: K3480) (UniProt Q14204)”, the “lysine labeling ratio R10:1” value was 1.73 (active).
